The structures appear in SMILES notation. A number with no mark means an inactive call. Inconclusive results are not listed. The source made the active and inactive calls. Unless noted, calls follow the shape of the dose curve; as a rule, active = well fitted curve in the direction sought with a large enough effect in the repeat runs; inconclusive = weak or mixed curves; inactive = no such curve, though single readings can be large; an effect the other way counts as inactive or inconclusive.

Assay [1] in a line: qHTS assay to identify small molecule antagonists of the sonic hedgehog signaling (Shh) pathway (AID 1259369; calls by dose curve; also: nearly all actives have a fitted effect of over 45% in size; also: potency is read from the fitted curve at half-maximal effect). Summed up: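 3T3Gli1-Luc, conditioned-medium-stimulated, 24hr cpd, 37C/5% CO2; Gli1-driven firefly Luc luminescence after 30min RT with luciferase reagent. Cells plated 4hr before cpd.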
The target of assay [2] is Estrogen receptor beta (Homo sapiens) (UniProt Q92731). In words: qHTS assay to identify small molecule agonists of the estrogen receptor beta (ER-beta) signaling pathway (AID 1259377; active = well fitted activation curve with a large enough effect in the signal ratio in the repeat runs, not every such curve was filed as active; the % refers to the signal ratio). Summed up: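 HEK293T ER-beta-UAS-bla; 2% charcoal-stripped FBS; cells pre-incubated 6 hr, compound 16 hr, 37C/5% CO2; LiveBLAzer B/G FRET substrate 2 h RT; fluorescence intensity read.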
A general note: qHTS replaces the single test concentration by a dilution series.

The target is the same in assay [3]. In words: qHTS assay to identify small molecule antagonists of the estrogen receptor beta (ER-beta) signaling pathway (AID 1259378; active = well fitted inhibition curve with a large enough effect in the signal ratio in the repeat runs, not every such curve was filed as active; the % refers to the signal ratio). A digest of the protocol: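 Antagonist mode: compounds added to beta-lactamase reporter HEK293T ER-beta-UAS cells stimulated with E2 (1nM final), 16 hr at 37C. LiveBLAzer B/G FRET substrate, 2 hours room temperature, fluorescence read-out.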

Assay [4] in a line: qHTS assay to identify small molecule agonists of the androgen receptor (AR) signaling pathway in the presence of an antagonist - cell viability counter screen (AID 1259379).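 Also: MDA-kb2 human breast cancer cells carrying an MMTV luciferase reporter; series mostly up to about 92 µM; nearly all actives have a fitted effect of over 25% in size.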 A digest of the protocol:
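Cells: MDA-kb2 (MMTV-luc, AR and GR elements), 3,000/well, 5 hr settle. Added: nilutamide 3.0uM final, then compounds (15 conc.). Incubation: 16 hr, 37C, no CO2. Read-out: CellTiter-Fluor, 1 hr, fluorescence.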

Assay [5] can be described thus: qHTS assay to identify small molecule antagonists of the estrogen receptor beta (ER-beta) signaling pathway - cell viability counter screen (AID 1259382).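 Also: HEK293T cells carrying ER-beta-UAS-bla reporter stimulated with estradiol; series mostly up to about 92 µM; nearly all actives have a fitted effect of over 55% in size.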 A digest of the protocol:
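Cells: ER-beta-UAS-bla HEK293T, 2,000/well, 2% CS-FBS, 6 hr settle. Cpd + E2 (1nM final), 16 hr, 37C/5% CO2. Bla FRET substrate 2 hr RT, then CellTiter-Glo 30 min RT, luminescence.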

The nature of assay [6]: qHTS assay to identify small molecule agonists or antagonists of the thyroid stimulating hormone receptor (TSHR) signaling pathway - wild type cell line counter screen (AID 1259384; calls by dose curve). A digest of the protocol: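 Counter screen in untransfected Hek293: compounds (15-point titration, triplicate) plus phosphodiesterase inhibitor Ro20-1724 added after 18 h plating; 30 min RT. Intracellular cAMP via competitive d2/cryptate immunoassay, 1 h incubation.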

For assay [7], the target named is Thyrotropin receptor (Homo sapiens) (UniProt P16473). In words: qHTS assay to identify small molecule antagonists of the thyroid stimulating hormone receptor (TSHR) signaling pathway (AID 1259385; calls by dose curve; also: nearly all actives have a fitted effect of over 20% in size). A digest of the protocol: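 Antagonist mode: compound-treated TSHR-expressing HEK293 cells were stimulated with 1.5 ng/mL TSH (final) in presence of Ro20-1724 for 30 min at RT. HTRF cAMP detection after 1 h; each compound tested at 15 concentrations, triplicate.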

Assay [8] can be described thus: qHTS assay to identify small molecule agonists of the estrogen receptor alpha (ER-alpha) signaling pathway in the presence of an antagonist - cell viability counter screen (AID 1259386).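 Also: series mostly up to about 92 µM; cells exposed to compounds for 22 h at 37 °C before the viability read; nearly all actives have a fitted effect of over 30% in size.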 A digest of the protocol: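 VM7Luc4E2, stripped-serum pre-culture 5 d; 24hr plating; +ICI-182,780 10.0nM final; cpds 15 conc, 22hr, 37C/5% CO2; CellTiter-Fluor added at 21hr, fluorescence 1hr later.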

Assay [9] has as its target Progesterone receptor (Homo sapiens) (UniProt P06401). In words: qHTS assay to identify small molecule agonists of the progesterone receptor (PR) signaling pathway (AID 1346784; calls by dose curve; also: nearly all actives have a fitted effect of over 30% in size). A digest of the protocol: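 Beta-lactamase reporter read-out: after 16 hr compound treatment at 37C and a further 2 hr at room temperature with LiveBLAzer B/G FRET substrate, fluorescence was measured in PR-UAS-bla HEK 293T cells grown in 2% charcoal-stripped serum.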

The target is the same in assay [10]. In words: qHTS assay to identify small molecule antagonists of the progesterone receptor (PR) signaling pathway (AID 1346795; active = well fitted inhibition curve with a large enough effect in the signal ratio in the repeat runs, not every such curve was filed as active; the % refers to the signal ratio; also: potency is read from the fitted curve at half-maximal effect). A digest of the protocol:
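Read-out is fluorescence from the LiveBLAzer B/G FRET substrate, cleaved by a UAS-controlled beta-lactamase in PR-UAS-bla HEK293T cells after 16 hr exposure to compound plus 1 nM promegestone (final), followed by 2 hr at room temperature.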

A short description of assay [11]: qHTS assay to identify small molecule antagonists of the progesterone receptor (PR) signaling pathway - cell viability counter screen (AID 1346798).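 Also: HEK293T PR-UAS-bla cells stimulated with the agonist R5020; series mostly up to about 92 µM; nearly all actives have a fitted effect of over 50% in size.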 A digest of the protocol:
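HEK293T PR-UAS-bla, 2% charcoal-stripped FBS; 4 hr pre-plate; cpd + R5020, 16 h 37C; LiveBLAzer read first; then CellTiter-Glo 30 min RT, luminescence.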

Assay [12] can be described thus: qHTS assay to identify small molecule agonists of the progesterone receptor (PR) signaling pathway - cell viability counter screen (AID 1346799; calls by dose curve; also: nearly all actives have a fitted effect of over 45% in size). Summed up: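 Luminescence from CellTiter-Glo, added after the beta-lactamase FRET read in the same wells, gave cytotoxicity in PR-UAS-bla HEK293T cells treated with compounds for 16 hr at 37C.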
The nature of assay [13]: qHTS assay to identify small molecule antagonists of the TGF-beta/Smad signaling pathway - cell viability counter screen (AID 1346824). Also: nearly all actives have a fitted effect of over 50% in size. A digest of the protocol: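 Cytotoxicity counter-screen run in the same wells as the beta-lactamase Smad reporter read: CellTiter-Glo luminescence after 30 min at room temperature. HEK 293T SBE-bla cells had 5 hr compound exposure at 37 C with TGF-beta1 (0.25 ng/mL stock).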

The nature of assay [14]: qHTS assay to identify small molecule agonists of the TGF-beta/Smad signaling pathway - cell viability counter screen (AID 1346829). Also: top concentration of the series differs between compounds; nearly all actives have a fitted effect of over 45% in size. Summed up: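 Cytotoxicity counter screen: CellTiter-Glo luminescence (30 min, room temperature) measured in the SBE-bla HEK 293T reporter wells after 5 hr compound treatment at 37 C and the 2 hr substrate step.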
The nature of assay [15]: qHTS assay to identify small molecule agonists of the TGF-beta/Smad signaling pathway (AID 1346859; active = well fitted activation curve with a large enough effect in the signal ratio in the repeat runs, not every such curve was filed as active; the % refers to the signal ratio; also: series mostly up to about 77 µM). Summed up: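 SBE-bla HEK 293T, 4,000 cells/well, plated o/n; cpd in DMSO, 5 hr, 37 C/5% CO2; B/G FRET substrate 2 hr RT; ex 405, em 460/530 nm.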
Assay [16] deals with Thyrotropin-releasing hormone receptor (Homo sapiens) (UniProt P34981). The assay is described as follows: qHTS assay to identify small molecule antagonists of the thyrotropin-releasing hormone receptor (TRHR) signaling pathway (AID 1346877; active = well fitted inhibition curve with a large enough effect in the repeat runs, not every such curve was filed as active; also: series mostly up to about 51 µM). A digest of the protocol: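 Intracellular calcium fluorescence, read kinetically every second over 3 min, reports TRH-evoked signalling in HEK293 cells carrying TRHR. Test compounds were added 5 min ahead of a 1 nM TRH challenge.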

Assay [17] is described as follows: qHTS assay to identify small molecule agonists of the estrogen receptor beta (ER-beta) signaling pathway - cell viability counter screen (AID 1259380). Also: nearly all actives have a fitted effect of over 30% in size. A digest of the protocol:
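HEK293T ER-beta-UAS-bla; 2% CS-FBS; 6 hr pre-plate, 16 hr cpd at 37C/5% CO2; LiveBLAzer read first, then CellTiter-Glo 30 min RT, luminescence.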

Assay [18] deals with Estrogen receptor (Homo sapiens) (UniProt P03372). In words: qHTS assay to identify small molecule agonists of the estrogen receptor alpha (ER-alpha) signaling pathway in the presence of an antagonist (AID 1259383; calls by dose curve; also: top concentration of the series differs between compounds; nearly all actives have a fitted effect of over 15% in size). Summed up: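 VM7Luc4E2, endog. ER-alpha + 4×ERE-luc; charcoal-stripped FBS, phenol red-free, 5 d; 24hr plating; +10.0nM ICI-182,780 (final); cpds 15 conc, 22hr, 37C/5% CO2; ONE-Glo luminescence.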

Assay [19] concerns the target Thyrotropin-releasing hormone receptor (Homo sapiens) (UniProt P34981). In words: qHTS assay to identify small molecule agonists of the thyrotropin-releasing hormone receptor (TRHR) signaling pathway (AID 1346891; calls by dose curve; also: series mostly up to about 58 µM). Summed up: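 Intracellular calcium rise, read as fluorescence every second for 3 min, served as the agonist signal in dye-loaded HEK293 cells expressing TRHR; each compound ran at 15 concentrations in triplicate.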
% is scaled to controls: 0 for no effect and ±100 for the full control effect.

Chain of Thyrotropin receptor (Homo sapiens) (P16473 whole entry, looked up): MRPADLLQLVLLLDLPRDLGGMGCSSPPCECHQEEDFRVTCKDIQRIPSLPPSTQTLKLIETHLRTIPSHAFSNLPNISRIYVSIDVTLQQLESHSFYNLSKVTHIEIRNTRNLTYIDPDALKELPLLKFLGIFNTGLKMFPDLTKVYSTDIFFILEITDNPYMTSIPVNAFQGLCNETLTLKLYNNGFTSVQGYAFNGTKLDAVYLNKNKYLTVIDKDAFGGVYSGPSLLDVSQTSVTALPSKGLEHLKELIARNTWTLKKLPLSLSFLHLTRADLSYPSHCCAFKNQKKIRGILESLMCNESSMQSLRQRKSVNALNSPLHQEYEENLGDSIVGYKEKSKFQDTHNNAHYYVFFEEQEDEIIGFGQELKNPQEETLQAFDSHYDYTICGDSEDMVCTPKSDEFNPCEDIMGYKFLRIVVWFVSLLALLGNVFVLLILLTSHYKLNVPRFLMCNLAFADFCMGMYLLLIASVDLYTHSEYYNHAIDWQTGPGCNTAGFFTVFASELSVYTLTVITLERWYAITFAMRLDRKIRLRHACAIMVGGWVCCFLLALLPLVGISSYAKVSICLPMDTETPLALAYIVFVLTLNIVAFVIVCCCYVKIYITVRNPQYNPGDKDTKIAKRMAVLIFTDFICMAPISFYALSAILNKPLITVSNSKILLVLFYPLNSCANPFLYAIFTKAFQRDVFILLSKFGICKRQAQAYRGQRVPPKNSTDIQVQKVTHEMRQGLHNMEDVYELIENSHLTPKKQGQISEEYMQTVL
Chain of Thyrotropin-releasing hormone receptor (Homo sapiens) (P34981 whole entry, looked up): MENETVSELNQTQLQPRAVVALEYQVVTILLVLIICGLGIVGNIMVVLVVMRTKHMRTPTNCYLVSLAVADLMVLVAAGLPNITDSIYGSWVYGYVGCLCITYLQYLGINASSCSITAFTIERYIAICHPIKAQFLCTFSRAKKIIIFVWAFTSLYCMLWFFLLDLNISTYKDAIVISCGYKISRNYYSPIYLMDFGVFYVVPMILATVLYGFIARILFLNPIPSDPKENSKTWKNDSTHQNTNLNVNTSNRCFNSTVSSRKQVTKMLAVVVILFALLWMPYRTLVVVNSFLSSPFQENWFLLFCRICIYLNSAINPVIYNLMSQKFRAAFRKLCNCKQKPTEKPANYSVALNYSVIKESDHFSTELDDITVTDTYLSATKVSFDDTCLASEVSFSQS
Chain of Estrogen receptor beta (Homo sapiens) (Q92731 whole entry, looked up): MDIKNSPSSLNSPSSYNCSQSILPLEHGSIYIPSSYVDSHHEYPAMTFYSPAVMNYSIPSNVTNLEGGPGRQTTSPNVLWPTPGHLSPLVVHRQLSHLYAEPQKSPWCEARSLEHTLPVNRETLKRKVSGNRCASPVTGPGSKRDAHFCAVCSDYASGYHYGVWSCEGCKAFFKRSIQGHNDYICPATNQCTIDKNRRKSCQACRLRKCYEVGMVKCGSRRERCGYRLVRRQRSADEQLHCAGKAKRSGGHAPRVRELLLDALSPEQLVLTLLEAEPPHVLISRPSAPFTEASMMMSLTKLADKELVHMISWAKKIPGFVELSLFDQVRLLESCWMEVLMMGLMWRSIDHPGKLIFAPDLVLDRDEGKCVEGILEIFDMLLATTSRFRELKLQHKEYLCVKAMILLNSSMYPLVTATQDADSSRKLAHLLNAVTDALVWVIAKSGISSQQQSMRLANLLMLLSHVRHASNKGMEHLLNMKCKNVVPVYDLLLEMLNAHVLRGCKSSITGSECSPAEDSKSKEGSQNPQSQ
Chain of Progesterone receptor (Homo sapiens) (P06401 whole entry, looked up): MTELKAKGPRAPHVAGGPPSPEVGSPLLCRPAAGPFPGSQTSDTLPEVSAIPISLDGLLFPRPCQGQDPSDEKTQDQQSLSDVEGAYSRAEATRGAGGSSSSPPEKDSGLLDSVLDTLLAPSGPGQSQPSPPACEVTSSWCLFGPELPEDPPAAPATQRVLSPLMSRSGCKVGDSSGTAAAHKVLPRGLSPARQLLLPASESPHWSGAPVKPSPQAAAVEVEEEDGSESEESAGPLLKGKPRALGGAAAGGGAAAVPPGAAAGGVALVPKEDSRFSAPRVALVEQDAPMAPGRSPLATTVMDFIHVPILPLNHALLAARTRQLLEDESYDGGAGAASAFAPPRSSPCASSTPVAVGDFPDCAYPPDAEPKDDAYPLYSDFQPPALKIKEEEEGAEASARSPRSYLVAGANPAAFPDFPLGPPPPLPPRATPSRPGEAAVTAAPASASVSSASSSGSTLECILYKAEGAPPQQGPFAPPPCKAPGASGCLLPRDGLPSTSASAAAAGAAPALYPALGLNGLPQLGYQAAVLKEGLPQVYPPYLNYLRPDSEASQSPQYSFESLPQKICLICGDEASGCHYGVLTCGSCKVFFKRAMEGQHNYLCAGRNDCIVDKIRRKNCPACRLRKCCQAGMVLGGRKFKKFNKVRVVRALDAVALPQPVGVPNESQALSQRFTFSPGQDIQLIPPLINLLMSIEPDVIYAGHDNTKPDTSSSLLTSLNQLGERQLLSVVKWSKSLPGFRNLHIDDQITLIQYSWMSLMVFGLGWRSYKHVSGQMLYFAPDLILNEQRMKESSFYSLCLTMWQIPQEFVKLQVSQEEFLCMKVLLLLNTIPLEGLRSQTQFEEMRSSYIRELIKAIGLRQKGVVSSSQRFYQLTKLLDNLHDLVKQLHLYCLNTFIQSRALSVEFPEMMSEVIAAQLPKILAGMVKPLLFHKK
Chain of Estrogen receptor (Homo sapiens) (P03372 whole entry, looked up): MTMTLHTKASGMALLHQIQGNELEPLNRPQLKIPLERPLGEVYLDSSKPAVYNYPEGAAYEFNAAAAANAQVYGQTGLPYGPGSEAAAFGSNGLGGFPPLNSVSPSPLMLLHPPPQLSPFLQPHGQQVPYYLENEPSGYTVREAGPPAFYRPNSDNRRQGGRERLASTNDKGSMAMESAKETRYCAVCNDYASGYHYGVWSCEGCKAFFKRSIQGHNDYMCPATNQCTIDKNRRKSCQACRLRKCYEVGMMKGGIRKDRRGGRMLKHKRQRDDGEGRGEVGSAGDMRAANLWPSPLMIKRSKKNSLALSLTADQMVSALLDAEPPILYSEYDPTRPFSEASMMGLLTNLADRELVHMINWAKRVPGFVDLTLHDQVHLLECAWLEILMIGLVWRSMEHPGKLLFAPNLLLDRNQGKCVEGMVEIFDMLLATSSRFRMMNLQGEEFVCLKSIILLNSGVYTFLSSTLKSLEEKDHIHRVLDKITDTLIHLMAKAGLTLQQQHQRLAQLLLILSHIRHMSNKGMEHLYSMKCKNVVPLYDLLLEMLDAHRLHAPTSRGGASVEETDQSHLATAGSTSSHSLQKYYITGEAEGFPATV

As to `CCC1(C)NC(=O)NC1=O` (stereo not drawn), the Potency result in [1], in assay [3], in assay [4], in [7], in [8] and in assay [9] was “inactive” in each case. The Potency entry in [10], in assay [11] and in assay [12] was “inactive” in each case. In addition, the call in assay [2], in assay [5], in assay [6], in assay [13], in assay [14] and in [15] was inactive. Also, the outcome in [16] was inactive.
On to `CCOc1ccc(NS(=O)(=O)c2ccc(N)cc2)nn1`, for which the Potency entry in assay [1], in [3], in assay [4], in assay [7], in assay [8] and in [9] was “inactive” in each case. Further, the Potency result in [12] was “inactive”. Also, the result in assay [2], in assay [5], in assay [6], in assay [13], in [14] and in [15] was inactive.
As for `CCN[C@H]1CN(CCCOC)S(=O)(=O)c2sc(S(N)(=O)=O)cc21`, the Potency result in assay [1], in assay [3], in assay [4], in assay [17], in [18] and in assay [7] was “inactive” each time. Moreover, the Potency entry in assay [8], in assay [9], in assay [10], in assay [11], in assay [12] and in assay [19] was “inactive” in each case. The result in assay [2], in assay [6], in assay [13], in assay [14], in assay [15] and in [16] was inactive.
Consider `O=C(Cl)c1cccc([N+](=O)[O-])c1`, for which the Potency entry in assay [1], in [3], in assay [4], in assay [7], in [8] and in [9] was “inactive” in each case. For the same molecule, the Potency entry in assay [10] and in assay [12] was “inactive” in each case. Besides, the molecule was classed as inactive in [2], in assay [5], in assay [6], in [13], in [14] and in [15].
Take `CC(C)C(=O)OCC(C)(C)C(O)C(C)C` (stereo not drawn): the Potency entry in assay [1], in assay [3], in [4], in assay [17], in [18] and in assay [7] was “inactive” in each case. Moreover, the Potency entry in assay [8], in assay [9], in [12] and in assay [19] was “inactive” throughout. Besides, the molecule was classed as inactive in assay [2], in [6], in assay [13], in assay [14], in assay [15] and in [16].
Consider `O=c1[nH]cnc2c1ncn2[C@@H]1O[C@H](CO)[C@@H](O)[C@H]1O`, for which the Potency result in [1], in assay [3], in assay [4], in assay [17], in assay [7] and in assay [8] was “inactive” each time. In addition, the Potency result in [9], in assay [11], in [12] and in [19] was “inactive” throughout. The molecule was classed as inactive in assay [2], in assay [5], in [6], in [13], in assay [14] and in assay [15]. Moreover, the molecule was called inactive in [16].
In the case of `COc1cc2c(cc1N)oc1ccccc12`, the figures for the Potency in assay [1] and in assay [10] were 27.9 µM (active) and 44.2 µM (active), respectively. The outcome in assay [2], in assay [5], in assay [13], in assay [14], in assay [15] and in assay [16] was inactive. In addition, the Potency entry in assay [3], in assay [4], in [8], in [11] and in assay [19] was “inactive” each time.
Regarding `NC(Cc1ccc(F)cc1)C(=O)O` (stereo not drawn), the activity change, negative = inhibition in assay [1] is -11.4% [at 8.39 µM]; in [7] it was -1.13% [at 8.39 µM]. For the same molecule, the activation in [2] is -1.32% [at 8.39 µM]; in assay [9] it was 0.365% [at 8.39 µM]; in assay [15], -0.692% [at 6.97 µM]. The activity, negative = inhibition in assay [3] is 7.98% [at 8.39 µM]; in assay [16] it was -1.45% [at 4.65 µM]. For the same molecule, the activity change, negative = cytotoxicity in assay [4] was -0.068% [at 8.39 µM]; in assay [17] it was 1.35% [at 8.39 µM]; in [5], 1.79% [at 8.39 µM]; in [8] it was 2.6% [at 8.39 µM]; in [11], -3.28% [at 8.39 µM]; in assay [12], 1.93% [at 8.39 µM]. In addition, in assay [14], the activity change, negative = cytotoxicity was 4.18% [at 6.97 µM]. In assay [6], the cAMP activity change was -1.15% [at 8.39 µM]. In addition, in assay [13], the viability change, negative = cytotoxic was 18.5% [at 6.97 µM].

The record behind these values is PubChem BioAssay (Tox21).
